# Data published in ChEMBL document CHEMBL4513216, “Probing the Open Global Health Chemical Diversity Library for Multistage-Active Starting Points for Next-Generation Antimalarials” (ACS Infect Dis, 2020).
# Screen size: about 68,000 compounds; about 2,700 (4%) showed an effect of 50% or more. Only a selection was taken, and strong results are over-represented in it overall.
# Tested on: Plasmodium berghei
# Assay: Screen against P. berghei liver stage (PbLuc), transformed with Luciferase, at 2uM
# Type: functional, HepG2
# Conditions: tested at 2 uM
row,SMILES,INHIBITION
1,CC(C)c1nnc2n1CCN(C(=O)CN1Cc3ccccc3C1=O)C2,53.03%
2,Cc1ccccc1[C@@H]1CN(C(=O)c2ccc3[nH]nnc3c2)C[C@H]1C(=O)O,-45.64%
3,COc1ccc2cc(CN(C)CCN3CCCCC3=O)c(=O)[nH]c2c1,38.12%
4,CCN(Cc1nc2c(cnn2C)c(=O)[nH]1)c1ccccc1C,-16.3%
5,Cc1noc(C)c1C(=O)NCCN1CCN(S(C)(=O)=O)CC1,-41.64%
6,COCCN1CC[C@]2(CN(Cc3cccnc3)C[C@H]2C)C1=O,49.07%
7,Cc1ocnc1C(=O)N1CC[C@@H](O)[C@@H](O)[C@H](N2CCC(F)(F)CC2)C1,7.4%
8,O=C(Cc1csc(-c2ccco2)n1)N1CCN(c2nccs2)CC1,4.89%
9,CSCC(=O)N1CCc2c(cnc(C)c2-c2noc(-c3cc[nH]n3)n2)C1,18.84%
10,COC(=O)NCC1CCC2(CCNCC2)O1 (centres undefined),61.7%
11,O=C(c1ccc(O)nc1)N1CCN(C(=O)c2ccc(F)c(F)c2)CC1,-18.09%
12,Cc1ccc(C(=O)CCC(=O)N2CCC(c3nncn3C)CC2)cc1,54.85%
13,CN(C)c1cc(NCc2cnc3n2CCN(CC2CC2)CC3)ncn1,34.04%
14,Cn1nc2c(cc1=O)CN(Cc1coc(-c3ccc(F)cc3)n1)CC2,-21.39%
15,O=C(c1c[nH]c(=O)cn1)N1C[C@H]2CC[C@@H](C1)N(Cc1ccccc1)C2,24.51%
16,Cc1cnn(CC2CCCCN2C(=O)c2csc(C)n2)c1 (centres undefined),53.58%
17,Cc1ccc(CN(C)C(=O)CN2CCCC(Cn3cncn3)C2)cc1 (centres undefined),10.4%
18,Cc1cc(-c2ccc(C(C)N3CCCCC3)cc2)cnc1N (centres undefined),69.99%
19,CO[C@@H]1CN(Cc2scnc2C)[C@@H]2CCCO[C@@H]21,34.23%
20,CN(C(=O)CCc1ccncc1)C1CCCN(CCc2ccccc2)C1 (centres undefined),42.17%
21,CCc1nn(C)c2[nH]nc(NC(=O)c3cccnc3OC)c12,-3.4%
22,CCSC(C)c1nc(-c2ccc(C)nn2)no1 (centres undefined),66.4%
23,c1cnc2nc(N3CCCC3c3nnc4n3CCCCC4)ccc2n1 (centres undefined),2.06%
24,COc1ccccc1C(C)CC(=O)N1CCN(S(N)(=O)=O)CC1 (centres undefined),50.46%
25,O=C(NCC1CCCO1)c1cc(-c2ccncc2)c2cnccc2n1 (centres undefined),26.69%
26,CC(C)c1nc(CN2CCOC(Cn3cncn3)C2)cs1 (centres undefined),11.2%

row,SMILES,INHIBITION
1,O=C(NC[C@]12COC[C@H]1CN(Cc1ccco1)C2)c1ccccc1,-36.34%
2,CC(c1ncc(-c2ccccc2)o1)N1CCN(C(=O)C(C)(C)C)CC1 (centres undefined),-18.71%
3,CCOCCN1CCN(c2ccc(C#N)cn2)CC1,13.14%
4,O=C(c1cccc(-c2ccc(F)cc2)c1)N1CCCC(O)(CO)CC1 (centres undefined),35.7%
5,Cc1cc(-c2cnc(N3CCOCC3)nc2-c2ccc(C)s2)on1,8.09%
6,Cc1cc(C)n(C2CN(CCc3ccccn3)C2)n1,-7.32%
7,CN1CCC2(CCN(C(=O)c3ccccc3)CC2)C1,39.18%
8,COc1cccc(-c2n[nH]cc2CNC2CCN(C3CC3)CC2)c1,-13.89%
9,O=C1CC[C@@H]2[C@@H](CCN2C(=O)c2ccsc2)N1Cc1ccncc1,37.48%
10,COCC(=O)N1CCCCC1c1ccnc(Nc2cnccn2)n1 (centres undefined),11.55%
11,CN(C1CCN(c2ccccn2)CC1)S(=O)(=O)c1cccc(F)c1,15.38%
12,CCc1cc(C(F)(F)F)c2c(C)nn(CC(=O)O)c2n1,57.33%
13,O[C@H]1CCN(CC2CCOC2)[C@H]1Cc1ccncc1 (some centres undefined),3.56%
14,Cc1nnsc1C(=O)N1CC[C@H](c2ccccc2)[C@@H]2[C@H]1CCCCN2C,22.81%
15,CC1CCN(CCCNC(=O)C2CCCCC2)CC1,1.41%
16,CC(c1ccc(C(=O)NCCc2nc(N)cc(O)n2)o1)N1CCCCC1 (centres undefined),-24.78%
17,O=C(C1CC1)N1CCCC1C1CCN(Cc2ccccc2)CC1 (centres undefined),53.86%
18,COCCO[C@H]1CCN(C(=O)c2ccsc2)[C@H]1Cc1cnn(C)c1,-10.92%
19,Cn1cc(C(=O)N2CCCN(C3Cc4ccccc4C3)CC2)cn1,55.66%
20,Cc1cnn(C2CCCN(C(=O)c3ccnc(N(C)C)c3)C2)c1 (centres undefined),-21.91%
21,COc1ccccc1CCNC(=O)N1CCCC(c2nncn2C)C1 (centres undefined),18.59%
22,CCCc1noc(CNc2ccc(C(=O)N3CCCC3)cc2C)n1,-11.2%
23,Cc1nn(C)c(C)c1C1CCCN1Cc1nc2ccccc2n1C (centres undefined),53.11%
24,Cc1cc2c(=O)n3c(nc2s1)CCN(C(=O)c1cnn(C)c1)CC3,-18.04%
25,CC(=O)N1CCCn2nc(CNS(=O)(=O)N3CCC(C)CC3)cc2C1,47.62%
26,Cc1ccc(-c2cc(C)nc(C3CCCN3S(C)(=O)=O)n2)cc1 (centres undefined),16.87%

row,SMILES,INHIBITION
1,COCc1cn(CC2CCN(Cc3cc(C)[nH]n3)CC2)nn1,26.3%
2,Cc1cc(NC(=O)c2ccc(-n3ncc(C#N)c3N)cc2)n(C)n1,-28.98%
3,Cc1noc(-c2ccnc(Oc3ccc(CN4CCCC4)cc3C)c2)n1,27.72%
4,CCSCC(C)NCc1nncn1C1CCCCC1 (centres undefined),37.3%
5,O=C(c1cc(-n2cnnn2)ccc1Cl)N1CCN(c2ccccc2)CC1,8.92%
6,CCOCC1CN(Cc2cnn(C)c2)Cc2ncn(C)c21 (centres undefined),-20.41%
7,CCCC(C)NCc1cnc(-c2cccc(C)c2)nc1 (centres undefined),56.47%
8,CCC(=O)N1CCC2(COCc3cnc(N4CCOCC4)nc32)C1 (centres undefined),35.84%
9,Cc1nn(C)c(N(C)C)c1CNCc1cccc(Cn2cncn2)c1,-42.39%
10,CCN1CCN(CC(O)c2ccc(Br)cc2)CC1 (centres undefined),63.46%
11,CCn1nc(C(=O)N2CCNCC2C(=O)Nc2ccc(C)nc2)cc1C (centres undefined),3.82%
12,Cc1cc(-c2nccn2CCN2CCCCC2CO)oc1C (centres undefined),47.04%
13,Cc1nn(C2CCCCC2)c2nc(C(C)(C)CN3CCOCC3)[nH]c12,48.54%
14,CSCC(=O)N1CCCC(n2ccnc2C(C)C)C1 (centres undefined),-47.97%
15,COC(=O)CCn1ccc(=O)c2cc(F)ccc21,-17.26%
16,CCC(C(=O)NCc1csc(N2CCOCC2)n1)n1cccn1 (centres undefined),17.78%
17,COCC(NC(=O)c1cc(NC(C)=O)ccc1Cl)c1ccnn1C (centres undefined),21.97%
18,O=C(c1ccc(F)cc1)N1CCC2(CCCN2CC2CC2)CC1,-38.96%
19,CC(=O)N1Cc2ccccc2C[C@H]1C(=O)N(C)CCc1ccccn1,8.73%
20,COc1cccc2c1OCC(CNC(=O)Cc1csc(C(C)=O)c1)C2 (centres undefined),19.13%
21,OCCOCc1n[nH]c2c1CN(Cc1ccco1)C2,8.99%
22,COc1ccc(N2CCN(C(=O)CCc3n[nH]c(C)n3)CC2=O)cc1,62.3%
23,COc1ccc(C)c2c1N(C(=O)c1ccc3nnc(C)n3c1)CCC2,61.06%
24,c1ccc(-c2nc(CCNCc3cccnc3)co2)cc1,30.88%
25,O=S(=O)(N1CCCCC1)N1CCC(Oc2cnccn2)CC1,41.98%
26,Cc1ccsc1C(=O)NC1CCN(c2cnn(C)c2)C1=O (centres undefined),20.14%

row,SMILES,INHIBITION
1,Cc1cccc(CN2C(=O)CCC23CCN(C(=O)c2ccco2)CC3)c1,70.48%
2,COc1ccc(CNC(=O)CCn2cc(C)cn2)cc1C,-14.47%
3,CC(C)C(CCO)NC(=O)Nc1ccc(-c2csnn2)cc1 (centres undefined),12.78%
4,CN(C)c1ncncc1NC(=O)Cc1c[nH]c2ccc(F)cc12,10.04%
5,Cc1ccc2c(c1)C(=O)NCC1(CCN(C(=O)c3cnccn3)CC1)O2,64.07%
6,CN1CC[C@H]2OCC[C@@]2(C(=O)NCCc2ccccn2)C1,23.81%
7,COc1cccc(C2(C(=O)NC3CCc4nccn4C3)CCCC2)c1 (centres undefined),-5.74%
8,Cc1nc(C2CCCN(C(=O)c3cnn(C(C)(C)C)c3)C2)no1 (centres undefined),56.12%
9,CN(C)C(=O)CNC(=O)c1cc2ccccc2nc1N1CCCC1,8.74%
10,O=C(NCC(F)(F)F)c1ccncc1,8.22%
11,Cc1noc(C(C)Nc2ccc3c(c2)CCC3)n1 (centres undefined),-46.99%
12,Cc1ccc(Nc2cc(N3CCN(S(C)(=O)=O)CC3)nc(C)n2)cc1,51.2%
13,Cc1ccnc(SCC(=O)Nc2csc3nc(=O)c(C)nn23)n1,35.42%
14,Cn1c(=O)[nH]c2cc(C(=O)OCC(F)F)ccc21,-67.78%
15,COc1ccc(-c2cc3nc([C@H](C)NC(=O)C4CC4)nn3cn2)cc1,20.72%
16,Cc1nc(CCNC(=O)NCC(c2ccco2)N(C)C)cs1 (centres undefined),34.73%
17,NC(=O)c1cccc(CC2CCN(C(=O)CO)C2)c1 (centres undefined),-5.6%
18,CN(Cc1cc(C2CC2)on1)C(=O)CN1C(=O)OC(C)(C)C1=O,37.41%
19,Cc1cccc(CN2CCc3c(nc(N4CCC(C)CC4)[nH]c3=O)C2)n1,23.94%
20,CNc1nc(C2CCCN2C(C)=O)nc2c1CN(CCO)CC2 (centres undefined),-0.83%
21,CNc1cc(C)nc(C2CN(Cc3cc[nH]n3)CCO2)c1 (centres undefined),21.37%
22,O=C(NCCSc1ccccc1F)NCc1cccnc1,68.04%
23,CC(C)NC(=O)CS(=O)(=O)Cc1cc(Cl)c2c(c1)OCCO2,14.82%
24,CN1CCO[C@@H]2CN(C(=O)Cc3cccs3)CC[C@@H]2C1,52.96%
25,CCCS(=O)(=O)N1CCN(c2ccc3nnc(CC)n3n2)CC1,8.76%
26,COCCC1(C(=O)O)CCCN(C(=O)c2cc(C)oc2C)C1 (centres undefined),-11.55%
